Results reported in PMC7862700, “An all-to-all approach to the identification of sequence-specific readers for epigenetic DNA modifications on cytosine”.

Legend:
Assay in all cases: DAPPL (digital affinity profiling via proximity ligation, sequencing); 10 mM Tris-HCl pH 7.5, 50 mM NaCl, 1 mM DTT, 4% glycerol, room temperature, 30 min; GST-TFs on glutathione beads, 16-mer random dsDNA library, 0.1% formaldehyde crosslink after washing; high values mean tight binding
FEV = target: T1, FEV (Homo sapiens, UniProt Q99581 1-238); settings: protein: recombinant; tags: N-terminal GST; dsDNA, one strand shown
T1 sequence: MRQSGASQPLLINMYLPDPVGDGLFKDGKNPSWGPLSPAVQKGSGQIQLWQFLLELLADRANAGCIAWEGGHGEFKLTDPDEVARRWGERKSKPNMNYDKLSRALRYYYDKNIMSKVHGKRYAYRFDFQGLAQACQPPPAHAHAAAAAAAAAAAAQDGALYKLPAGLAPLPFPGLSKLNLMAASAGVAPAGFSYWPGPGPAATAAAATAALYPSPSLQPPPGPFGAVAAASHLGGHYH
In short: (§1)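 GST fusions of human transcription factors were expressed in yeast and captured with glutathione beads. Once given DNA barcodes and pooled alongside a tag-only sample, they were incubated for 30 min at room temperature with 200 nmole of a random double-stranded 16-mer DNA library in Tris/NaCl/DTT/glycerol buffer, then washed, crosslinked (0.1% formaldehyde), proximity-ligated, PCR-amplified and sequenced on an Illumina NextSeq500. The binding signal of each hexamer is its read frequency for a factor divided by its frequency for the tag-only sample.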

ETV5 = ETV5 (Homo sapiens, UniProt P41161 1-510); settings: protein: recombinant; tags: N-terminal GST; dsDNA, one strand shown
Chain of ETV5 (P41161 whole entry): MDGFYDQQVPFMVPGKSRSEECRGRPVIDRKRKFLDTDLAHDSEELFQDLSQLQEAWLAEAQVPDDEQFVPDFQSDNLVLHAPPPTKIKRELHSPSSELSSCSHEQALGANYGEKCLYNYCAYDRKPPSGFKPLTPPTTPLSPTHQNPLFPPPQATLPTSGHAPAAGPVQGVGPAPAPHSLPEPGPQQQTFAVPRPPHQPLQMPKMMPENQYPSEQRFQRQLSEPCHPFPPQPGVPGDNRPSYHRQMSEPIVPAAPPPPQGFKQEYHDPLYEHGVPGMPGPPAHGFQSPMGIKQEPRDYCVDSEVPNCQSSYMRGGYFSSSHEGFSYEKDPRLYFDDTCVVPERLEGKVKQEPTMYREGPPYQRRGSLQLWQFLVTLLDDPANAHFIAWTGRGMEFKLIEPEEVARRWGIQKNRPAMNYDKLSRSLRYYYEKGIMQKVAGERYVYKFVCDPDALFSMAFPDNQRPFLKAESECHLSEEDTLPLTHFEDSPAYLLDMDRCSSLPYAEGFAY
In short: as §1

HSF1 = HSF1 (Homo sapiens, UniProt Q00613 1-529); settings: protein: recombinant; tags: N-terminal GST; chain copies: 3; dsDNA, one strand shown
Chain of HSF1 (Q00613 whole entry): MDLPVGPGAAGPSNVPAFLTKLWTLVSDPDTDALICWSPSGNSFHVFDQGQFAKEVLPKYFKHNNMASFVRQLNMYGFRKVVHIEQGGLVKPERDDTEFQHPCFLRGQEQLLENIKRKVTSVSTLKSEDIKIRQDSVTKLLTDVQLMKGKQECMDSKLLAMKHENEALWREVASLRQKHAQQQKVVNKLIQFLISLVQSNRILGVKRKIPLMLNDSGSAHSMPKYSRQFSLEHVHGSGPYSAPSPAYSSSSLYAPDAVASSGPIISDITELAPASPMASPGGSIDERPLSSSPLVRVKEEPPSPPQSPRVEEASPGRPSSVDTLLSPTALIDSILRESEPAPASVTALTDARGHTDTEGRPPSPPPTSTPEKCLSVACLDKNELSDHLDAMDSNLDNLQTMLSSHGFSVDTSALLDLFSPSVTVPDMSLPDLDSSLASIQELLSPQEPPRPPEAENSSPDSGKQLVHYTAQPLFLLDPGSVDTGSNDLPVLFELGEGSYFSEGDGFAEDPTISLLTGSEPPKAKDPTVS
In short: as §1

SPIC = target: T2, SPIC (Homo sapiens, UniProt Q8N5J4 1-248); settings: protein: recombinant; tags: N-terminal GST; dsDNA, one strand shown
T2 sequence: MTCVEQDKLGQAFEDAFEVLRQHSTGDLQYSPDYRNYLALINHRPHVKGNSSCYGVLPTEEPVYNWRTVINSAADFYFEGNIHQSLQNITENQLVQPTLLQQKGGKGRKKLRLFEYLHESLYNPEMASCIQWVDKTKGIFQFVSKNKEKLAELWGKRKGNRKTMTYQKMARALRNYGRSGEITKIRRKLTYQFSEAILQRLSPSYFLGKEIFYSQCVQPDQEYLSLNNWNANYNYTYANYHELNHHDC
In short: as §1

ELF4 = ELF4 (Homo sapiens, UniProt Q99607 1-663); settings: protein: recombinant; tags: N-terminal GST; dsDNA, one strand shown
Chain of ELF4 (Q99607 whole entry): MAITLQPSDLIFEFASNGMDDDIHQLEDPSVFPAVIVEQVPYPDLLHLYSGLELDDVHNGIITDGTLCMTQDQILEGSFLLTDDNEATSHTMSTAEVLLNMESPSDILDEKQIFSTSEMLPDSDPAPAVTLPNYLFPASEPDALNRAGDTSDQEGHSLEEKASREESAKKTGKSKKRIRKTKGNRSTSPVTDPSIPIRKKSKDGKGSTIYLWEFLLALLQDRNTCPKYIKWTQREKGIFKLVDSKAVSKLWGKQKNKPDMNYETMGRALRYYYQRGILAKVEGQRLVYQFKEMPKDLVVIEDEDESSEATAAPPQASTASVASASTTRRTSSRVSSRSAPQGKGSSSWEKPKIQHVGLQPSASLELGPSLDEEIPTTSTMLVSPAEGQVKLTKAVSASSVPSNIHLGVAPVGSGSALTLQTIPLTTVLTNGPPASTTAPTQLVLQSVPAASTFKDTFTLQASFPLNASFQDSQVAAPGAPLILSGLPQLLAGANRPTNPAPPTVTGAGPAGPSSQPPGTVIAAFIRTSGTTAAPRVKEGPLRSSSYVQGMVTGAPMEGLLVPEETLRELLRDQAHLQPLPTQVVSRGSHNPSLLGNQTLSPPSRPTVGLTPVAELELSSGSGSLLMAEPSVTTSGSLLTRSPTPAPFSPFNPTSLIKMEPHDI
In short: as §1

ELK4 = target: T3, ELK4 (Homo sapiens, UniProt P28324-2 1-405); settings: protein: recombinant; tags: N-terminal GST; dsDNA, one strand shown
T3 sequence: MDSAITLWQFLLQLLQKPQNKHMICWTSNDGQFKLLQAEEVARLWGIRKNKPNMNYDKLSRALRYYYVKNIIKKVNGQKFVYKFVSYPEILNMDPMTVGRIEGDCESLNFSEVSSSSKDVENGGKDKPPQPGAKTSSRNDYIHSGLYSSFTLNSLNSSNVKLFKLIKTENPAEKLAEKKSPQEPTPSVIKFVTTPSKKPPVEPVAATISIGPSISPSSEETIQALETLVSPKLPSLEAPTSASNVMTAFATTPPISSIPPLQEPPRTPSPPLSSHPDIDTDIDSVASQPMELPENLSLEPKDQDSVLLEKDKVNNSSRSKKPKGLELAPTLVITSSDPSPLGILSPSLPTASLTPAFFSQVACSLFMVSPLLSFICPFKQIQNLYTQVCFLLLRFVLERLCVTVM
In short: as §1

ETV2 = target: T4, ETV2 (Homo sapiens, UniProt O00321 1-342); settings: protein: recombinant; tags: N-terminal GST; dsDNA, one strand shown
T4 sequence: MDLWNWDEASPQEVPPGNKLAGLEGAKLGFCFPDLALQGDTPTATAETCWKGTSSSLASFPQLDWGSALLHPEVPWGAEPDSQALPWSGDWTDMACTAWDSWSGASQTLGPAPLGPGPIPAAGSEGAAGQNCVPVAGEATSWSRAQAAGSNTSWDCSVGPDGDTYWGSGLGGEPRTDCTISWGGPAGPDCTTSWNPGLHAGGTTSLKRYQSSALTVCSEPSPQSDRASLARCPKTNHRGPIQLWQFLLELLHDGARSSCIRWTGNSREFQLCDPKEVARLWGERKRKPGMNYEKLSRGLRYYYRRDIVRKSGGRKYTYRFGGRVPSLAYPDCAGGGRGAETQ
In short: as §1

ELF3 = target: T5, ELF3 (Homo sapiens, UniProt P78545 1-371); settings: protein: recombinant; tags: N-terminal GST; dsDNA, one strand shown
T5 sequence: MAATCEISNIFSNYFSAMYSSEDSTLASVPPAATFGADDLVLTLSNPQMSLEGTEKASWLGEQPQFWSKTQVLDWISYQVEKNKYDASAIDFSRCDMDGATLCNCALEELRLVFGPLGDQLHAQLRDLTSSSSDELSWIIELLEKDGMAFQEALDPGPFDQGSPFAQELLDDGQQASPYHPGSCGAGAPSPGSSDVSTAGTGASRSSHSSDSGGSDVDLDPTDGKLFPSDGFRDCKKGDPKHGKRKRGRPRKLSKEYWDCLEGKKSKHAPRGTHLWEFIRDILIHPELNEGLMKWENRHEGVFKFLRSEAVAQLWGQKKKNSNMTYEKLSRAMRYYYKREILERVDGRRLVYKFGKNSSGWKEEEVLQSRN
In short: as §1

CRX = CRX (Homo sapiens, UniProt O43186 1-299); settings: protein: recombinant; tags: N-terminal GST; dsDNA, one strand shown
Chain of CRX (O43186 whole entry): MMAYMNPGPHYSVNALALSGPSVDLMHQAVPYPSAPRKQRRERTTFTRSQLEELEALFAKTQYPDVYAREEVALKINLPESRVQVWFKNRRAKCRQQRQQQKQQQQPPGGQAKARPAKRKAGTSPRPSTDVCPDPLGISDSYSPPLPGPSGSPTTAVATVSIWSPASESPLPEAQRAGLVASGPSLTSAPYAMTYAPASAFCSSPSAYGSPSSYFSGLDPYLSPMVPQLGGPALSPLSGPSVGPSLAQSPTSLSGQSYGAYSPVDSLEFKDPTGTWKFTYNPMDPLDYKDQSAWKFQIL
In short: as §1

ETV1 = ETV1 (Homo sapiens, UniProt P50549 1-477); settings: protein: recombinant; tags: N-terminal GST; dsDNA, one strand shown
Chain of ETV1 (P50549 whole entry): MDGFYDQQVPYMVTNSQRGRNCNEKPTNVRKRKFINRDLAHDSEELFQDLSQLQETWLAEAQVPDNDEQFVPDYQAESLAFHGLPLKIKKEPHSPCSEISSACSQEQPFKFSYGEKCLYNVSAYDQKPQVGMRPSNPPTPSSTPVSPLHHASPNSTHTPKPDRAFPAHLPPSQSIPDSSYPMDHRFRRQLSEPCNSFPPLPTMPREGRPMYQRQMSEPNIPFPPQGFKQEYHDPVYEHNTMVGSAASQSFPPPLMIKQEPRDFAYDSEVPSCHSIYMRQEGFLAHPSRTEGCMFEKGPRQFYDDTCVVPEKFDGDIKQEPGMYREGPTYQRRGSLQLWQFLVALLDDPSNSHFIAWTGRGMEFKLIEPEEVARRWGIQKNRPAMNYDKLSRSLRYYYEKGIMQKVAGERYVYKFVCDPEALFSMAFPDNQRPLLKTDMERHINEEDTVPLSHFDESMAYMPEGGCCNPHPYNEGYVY
In short: as §1

ERF = target: T6, ERF (Homo sapiens, UniProt P50548 1-548); settings: protein: recombinant; tags: N-terminal GST; dsDNA, one strand shown
T6 sequence: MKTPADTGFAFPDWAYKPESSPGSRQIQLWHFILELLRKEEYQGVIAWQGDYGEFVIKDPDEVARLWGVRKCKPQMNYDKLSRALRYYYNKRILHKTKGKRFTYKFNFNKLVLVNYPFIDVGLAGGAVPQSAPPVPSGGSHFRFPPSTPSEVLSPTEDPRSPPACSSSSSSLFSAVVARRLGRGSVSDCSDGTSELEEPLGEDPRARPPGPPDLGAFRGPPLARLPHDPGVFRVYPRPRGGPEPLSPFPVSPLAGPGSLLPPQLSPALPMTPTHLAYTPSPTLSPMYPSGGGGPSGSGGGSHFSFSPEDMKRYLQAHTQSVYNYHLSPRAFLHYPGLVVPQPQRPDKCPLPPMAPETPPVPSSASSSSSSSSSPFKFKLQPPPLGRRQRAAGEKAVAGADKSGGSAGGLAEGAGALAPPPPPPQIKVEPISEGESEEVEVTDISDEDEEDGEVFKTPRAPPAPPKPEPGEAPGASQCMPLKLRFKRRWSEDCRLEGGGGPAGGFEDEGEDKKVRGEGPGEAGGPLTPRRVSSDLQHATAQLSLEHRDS
In short: as §1

ETV3L = target: T7, ETV3L (Homo sapiens, UniProt Q6ZN32 1-361); settings: protein: recombinant; tags: N-terminal GST; dsDNA, one strand shown
T7 sequence: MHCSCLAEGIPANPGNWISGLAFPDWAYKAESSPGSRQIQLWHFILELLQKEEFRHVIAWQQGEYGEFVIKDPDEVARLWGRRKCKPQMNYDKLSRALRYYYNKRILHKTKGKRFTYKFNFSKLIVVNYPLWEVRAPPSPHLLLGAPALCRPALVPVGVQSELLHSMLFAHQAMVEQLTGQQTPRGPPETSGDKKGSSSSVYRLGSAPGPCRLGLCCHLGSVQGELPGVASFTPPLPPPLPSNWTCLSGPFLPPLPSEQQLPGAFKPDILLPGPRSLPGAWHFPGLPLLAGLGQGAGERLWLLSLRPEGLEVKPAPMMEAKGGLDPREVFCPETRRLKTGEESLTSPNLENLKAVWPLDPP
In short: as §1

ETS2 = target: T8, ETS2 (Homo sapiens, UniProt P15036 1-469); settings: protein: recombinant; tags: N-terminal GST; dsDNA, one strand shown
T8 sequence: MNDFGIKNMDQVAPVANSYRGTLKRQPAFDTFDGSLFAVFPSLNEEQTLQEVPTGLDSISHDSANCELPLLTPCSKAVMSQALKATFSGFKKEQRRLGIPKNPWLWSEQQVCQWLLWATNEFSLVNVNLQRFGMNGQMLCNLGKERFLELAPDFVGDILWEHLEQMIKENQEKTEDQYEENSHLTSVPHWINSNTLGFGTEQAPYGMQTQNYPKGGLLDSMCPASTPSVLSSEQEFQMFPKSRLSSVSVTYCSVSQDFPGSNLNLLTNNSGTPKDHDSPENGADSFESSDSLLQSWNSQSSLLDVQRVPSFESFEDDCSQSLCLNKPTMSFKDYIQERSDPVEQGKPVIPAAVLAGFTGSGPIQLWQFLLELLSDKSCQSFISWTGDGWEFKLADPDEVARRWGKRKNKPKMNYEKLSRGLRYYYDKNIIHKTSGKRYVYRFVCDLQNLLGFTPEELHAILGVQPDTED
In short: as §1

SPDEF = target: T9, SPDEF (Homo sapiens, UniProt O95238 1-335); settings: protein: recombinant; tags: N-terminal GST; dsDNA, one strand shown
T9 sequence: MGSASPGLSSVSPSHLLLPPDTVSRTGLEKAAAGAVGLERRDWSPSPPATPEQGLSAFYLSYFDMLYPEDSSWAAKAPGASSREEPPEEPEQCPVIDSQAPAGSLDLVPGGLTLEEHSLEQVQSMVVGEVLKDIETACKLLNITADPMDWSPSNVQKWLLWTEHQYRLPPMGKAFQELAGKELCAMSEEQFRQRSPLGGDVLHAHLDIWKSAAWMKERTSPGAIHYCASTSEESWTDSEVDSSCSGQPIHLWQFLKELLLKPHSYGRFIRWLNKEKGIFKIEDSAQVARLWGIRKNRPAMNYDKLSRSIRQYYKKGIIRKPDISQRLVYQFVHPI
In short: as §1

ETV7 = target: T10, ETV7 (Homo sapiens, UniProt Q9Y603 1-341); settings: protein: recombinant; tags: N-terminal GST; dsDNA, one strand shown
T10 sequence: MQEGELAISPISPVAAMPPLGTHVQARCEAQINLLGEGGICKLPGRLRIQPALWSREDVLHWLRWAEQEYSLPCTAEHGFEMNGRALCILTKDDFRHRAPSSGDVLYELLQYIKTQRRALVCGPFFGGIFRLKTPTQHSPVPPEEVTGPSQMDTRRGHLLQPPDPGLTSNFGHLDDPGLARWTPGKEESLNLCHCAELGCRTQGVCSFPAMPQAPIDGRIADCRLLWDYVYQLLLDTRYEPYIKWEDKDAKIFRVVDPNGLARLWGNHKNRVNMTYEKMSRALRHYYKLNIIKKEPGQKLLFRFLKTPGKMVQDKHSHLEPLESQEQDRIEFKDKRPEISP
In short: as §1

ELF5 = target: T11, ELF5 (Homo sapiens, UniProt Q9UKW6-2 1-255); settings: protein: recombinant; tags: N-terminal GST; dsDNA, one strand shown
T11 sequence: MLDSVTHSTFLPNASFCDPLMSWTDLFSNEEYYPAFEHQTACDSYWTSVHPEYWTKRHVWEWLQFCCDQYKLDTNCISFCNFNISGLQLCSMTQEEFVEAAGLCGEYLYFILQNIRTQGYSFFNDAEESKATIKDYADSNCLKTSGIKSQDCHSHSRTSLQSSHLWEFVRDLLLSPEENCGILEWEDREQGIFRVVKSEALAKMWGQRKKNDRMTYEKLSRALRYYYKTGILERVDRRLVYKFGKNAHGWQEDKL
In short: as §1

ETV3 = target: T12, ETV3 (Homo sapiens, UniProt P41162-2 1-143); settings: protein: recombinant; tags: N-terminal GST; dsDNA, one strand shown
T12 sequence: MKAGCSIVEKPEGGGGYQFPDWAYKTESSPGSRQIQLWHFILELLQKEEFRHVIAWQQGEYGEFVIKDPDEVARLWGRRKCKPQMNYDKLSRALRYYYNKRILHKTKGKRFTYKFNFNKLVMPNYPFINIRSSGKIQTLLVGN
In short: as §1

ETV6 = ETV6 (Homo sapiens, UniProt P41212 1-452); settings: protein: recombinant; tags: N-terminal GST; dsDNA, one strand shown
Chain of ETV6 (P41212 whole entry): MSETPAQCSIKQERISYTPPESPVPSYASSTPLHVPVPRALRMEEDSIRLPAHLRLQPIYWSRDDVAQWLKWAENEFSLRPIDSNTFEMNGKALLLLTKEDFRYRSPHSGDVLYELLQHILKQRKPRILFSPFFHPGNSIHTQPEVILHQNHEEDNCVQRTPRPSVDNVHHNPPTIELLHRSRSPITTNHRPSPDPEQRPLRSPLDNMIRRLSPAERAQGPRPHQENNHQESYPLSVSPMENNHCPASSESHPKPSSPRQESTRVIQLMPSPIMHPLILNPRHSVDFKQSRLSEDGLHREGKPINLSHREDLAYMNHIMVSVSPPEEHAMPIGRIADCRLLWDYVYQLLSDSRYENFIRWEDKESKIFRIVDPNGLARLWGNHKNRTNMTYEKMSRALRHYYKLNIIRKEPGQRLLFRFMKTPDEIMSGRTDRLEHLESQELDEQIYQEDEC
In short: as §1

Sequence	binding signal (FEV)	binding signal (ETV5)	binding signal (HSF1)	binding signal (SPIC)	binding signal (ELF4)	binding signal (ELK4)	binding signal (ETV2)	binding signal (ELF3)	binding signal (CRX)	binding signal (ETV1)	binding signal (ERF)	binding signal (ETV3L)	binding signal (ETS2)	binding signal (SPDEF)	binding signal (ETV7)	binding signal (ELF5)	binding signal (ETV3)	binding signal (ETV6)
TCATAT	1.24 fold enrichment (6-mer frequency, TF over GST control)	1.23 fold enrichment (6-mer frequency, TF over GST control)	1.15 fold enrichment (6-mer frequency, TF over GST control)	1.13 fold enrichment (6-mer frequency, TF over GST control)	1.28 fold enrichment (6-mer frequency, TF over GST control)	1.23 fold enrichment (6-mer frequency, TF over GST control)	1.29 fold enrichment (6-mer frequency, TF over GST control)	1.23 fold enrichment (6-mer frequency, TF over GST control)	1.22 fold enrichment (6-mer frequency, TF over GST control)	1.35 fold enrichment (6-mer frequency, TF over GST control)	1.22 fold enrichment (6-mer frequency, TF over GST control)	1.3 fold enrichment (6-mer frequency, TF over GST control)	1.27 fold enrichment (6-mer frequency, TF over GST control)	1.23 fold enrichment (6-mer frequency, TF over GST control)	1.05 fold enrichment (6-mer frequency, TF over GST control)	1.19 fold enrichment (6-mer frequency, TF over GST control)	1.26 fold enrichment (6-mer frequency, TF over GST control)	1.24 fold enrichment (6-mer frequency, TF over GST control)
TATGTT	1.17 fold enrichment (6-mer frequency, TF over GST control)	1.15 fold enrichment (6-mer frequency, TF over GST control)	1.21 fold enrichment (6-mer frequency, TF over GST control)	1.06 fold enrichment (6-mer frequency, TF over GST control)	1.2 fold enrichment (6-mer frequency, TF over GST control)	1.29 fold enrichment (6-mer frequency, TF over GST control)	1.08 fold enrichment (6-mer frequency, TF over GST control)	1.1 fold enrichment (6-mer frequency, TF over GST control)	1.26 fold enrichment (6-mer frequency, TF over GST control)	1.1 fold enrichment (6-mer frequency, TF over GST control)	1.17 fold enrichment (6-mer frequency, TF over GST control)	1.2 fold enrichment (6-mer frequency, TF over GST control)	1.24 fold enrichment (6-mer frequency, TF over GST control)	1.18 fold enrichment (6-mer frequency, TF over GST control)	1.33 fold enrichment (6-mer frequency, TF over GST control)	1.24 fold enrichment (6-mer frequency, TF over GST control)	1.26 fold enrichment (6-mer frequency, TF over GST control)	1.08 fold enrichment (6-mer frequency, TF over GST control)
